Experimental data published in PubChem BioAssay AID1159580 (chemical genetic matrix, 2015).
The whole screen tested about 5,500 compounds, of which about 2,000 (36%) were called active. Another 18% or so got no clear call; they are omitted. No stated cut-off is given here; in the data, active means normalized growth mostly below about 0.91 (no sharp cut-off); inconclusive means no clear call, values can overlap the other calls; inactive means mostly above about 0.92. The list shows a part of the results.

Test: chemical genetic growth profiling, strain panel (AID 1159580);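 further: tested at 20 µM; growth read once vehicle control cultures reached saturation at 30 °C; 1 = growth at the plate median or of vehicle wells; lower values mean less growth of the strain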
Details: growth OD

Measured: normalized growth

c1ccc2c(c1)[nH]c1cnccc12
inactive: S. cerevisiae deletion strains, locus YJR066W, strain TOR1, active compounds read low 0.956 | S. cerevisiae deletion strains, locus YKL009W, strain mrt4, active compounds read low 1.01 | S. cerevisiae deletion strains, locus YKL068W, active compounds read low 0.975 | S. cerevisiae deletion strains, locus YKL085W, strain MDH1 (second series), active compounds read low 0.98 | S. cerevisiae deletion strains, locus YKL085W, strain MDH1, active compounds read low 0.98 | S. cerevisiae deletion strains, locus YKL160W, strain elf1, active compounds read low 1.01 | S. cerevisiae deletion strains, locus YKL190W, strain CNB1, active compounds read low 0.993 | S. cerevisiae deletion strains, locus YKR001C, strain vps1, active compounds read low 0.962 | S. cerevisiae deletion strains, locus YKR026C, strain gcn3, active compounds read low 0.986 | S. cerevisiae deletion strains, locus YKR091W, strain srl3, active compounds read low 1 | S. cerevisiae deletion strains, locus YLL001W, strain dnm1, active compounds read low 1 | S. cerevisiae deletion strains, locus YLL026W, active compounds read low 0.996 | S. cerevisiae deletion strains, locus YLL041C, strain sdh2, active compounds read low 1 | S. cerevisiae deletion strains, locus YLR027C, strain aat2, active compounds read low 1.01 | S. cerevisiae deletion strains, locus YLR039C, strain RIC1, active compounds read low 0.893 | S. cerevisiae deletion strains, locus YLR058C, strain SHM2, active compounds read low 1.01 | S. cerevisiae deletion strains, locus YLR102C, strain apc9, active compounds read low 0.972 | S. cerevisiae deletion strains, locus YLR113W, strain HOG1, active compounds read low 1.03 | S. cerevisiae deletion strains, locus YLR221C, strain rsa3, active compounds read low 1 | S. cerevisiae deletion strains, locus YLR258W, strain gsy2, active compounds read low 0.998 | S. cerevisiae deletion strains, locus YLR262C, strain YPT6 (second series), active compounds read low 0.948 | S. cerevisiae deletion strains, locus YLR262C, strain YPT6, active compounds read low 0.947 | S. cerevisiae deletion strains, locus YLR268W, strain sec22, active compounds read low 0.952 | S. cerevisiae deletion strains, locus YLR320W, strain mms22, active compounds read low 0.994 | S. cerevisiae deletion strains, locus YLR330W, strain CHS5, active compounds read low 0.976 | S. cerevisiae deletion strains, locus YLR342W, strain FKS1 (second series), active compounds read low 1.02 | S. cerevisiae deletion strains, locus YLR342W, strain FKS1, active compounds read low 1 | S. cerevisiae deletion strains, locus YLR357W, strain rsc2, active compounds read low 0.99 | S. cerevisiae deletion strains, locus YLR370C, strain arc18, active compounds read low 1 | S. cerevisiae deletion strains, locus YLR371W, strain rom2, active compounds read low 0.983 | S. cerevisiae deletion strains, locus YLR384C, strain iki3, active compounds read low 0.992 | S. cerevisiae deletion strains, locus YLR418C, strain cdc73, active compounds read low 1.02 | S. cerevisiae deletion strains, locus YML016C, strain PPZ1, active compounds read low 0.991 | S. cerevisiae deletion strains, locus YML032C, strain rad52, active compounds read low 1.02 | S. cerevisiae deletion strains, locus YML120C, strain ndi1, active compounds read low 1 | S. cerevisiae deletion strains, locus YML124C, strain tub3, active compounds read low 0.987 | S. cerevisiae deletion strains, locus YMR058W, strain fet3, active compounds read low 0.996 | S. cerevisiae deletion strains, locus YMR078C, strain ctf18, active compounds read low 0.956 | S. cerevisiae deletion strains, locus YMR125W, strain sto1, active compounds read low 0.996 | S. cerevisiae deletion strains, locus YMR129W, active compounds read low 1.01 | S. cerevisiae deletion strains, locus YMR205C, strain PFK2, active compounds read low 0.977 | S. cerevisiae deletion strains, locus YMR223W, strain ubp8, active compounds read low 1 | S. cerevisiae deletion strains, locus YMR231W, strain pep5, active compounds read low 0.994 | S. cerevisiae deletion strains, locus YMR263W, strain SAP30, active compounds read low 0.982 | S. cerevisiae deletion strains, locus YMR307W, strain GAS1, active compounds read low 1.23 | S. cerevisiae deletion strains, locus YNL067W, strain RPL9B, active compounds read low 0.986 | S. cerevisiae deletion strains, locus YNL071W, strain lat1, active compounds read low 1.01 | S. cerevisiae deletion strains, locus YNL153C, strain GIM3, active compounds read low 0.971 | S. cerevisiae deletion strains, locus YNL183C, strain NPR1, active compounds read low 0.965 | S. cerevisiae deletion strains, locus YNL209W, strain ssb2, active compounds read low 1.01 | S. cerevisiae deletion strains, locus YNL233W, strain BNI4, active compounds read low 0.984 | S. cerevisiae deletion strains, locus YNL248C, strain rpa49, active compounds read low 1.01 | S. cerevisiae deletion strains, locus YNL250W, strain rad50, active compounds read low 0.941 | S. cerevisiae deletion strains, locus YNL271C, strain bni1, active compounds read low 0.985 | S. cerevisiae deletion strains, locus YNL298W, strain CLA4, active compounds read low 0.984 | S. cerevisiae deletion strains, locus YNL307C, strain MCK1, active compounds read low 0.976 | S. cerevisiae deletion strains, locus YNL322C, strain KRE1 (second series), active compounds read low 1 | S. cerevisiae deletion strains, locus YNR049C, strain mso1, active compounds read low 1.01 | S. cerevisiae deletion strains, locus YNR052C, strain pop2, active compounds read low 0.997 | S. cerevisiae deletion strains, locus YOL012C, strain htz1 0.866 | S. cerevisiae deletion strains, locus YOL147C, strain pex11, active compounds read low 0.988 | S. cerevisiae deletion strains, locus YOR001W, strain rrp6, active compounds read low 0.996 | S. cerevisiae deletion strains, locus YOR061W, strain CKA2, active compounds read low 1.01 | S. cerevisiae deletion strains, locus YOR069W, strain VPS5, active compounds read low 0.998 | S. cerevisiae deletion strains, locus YOR070C, strain gyp1, active compounds read low 1.01 | S. cerevisiae deletion strains, locus YOR080W, strain dia2, active compounds read low 0.986 | S. cerevisiae deletion strains, locus YOR083W, strain WHI5, active compounds read low 1 | S. cerevisiae deletion strains, locus YOR106W, strain vam3, active compounds read low 1 | S. cerevisiae deletion strains, locus YOR136W, strain idh2, active compounds read low 0.974 | S. cerevisiae deletion strains, locus YOR144C, strain elg1, active compounds read low 0.99 | S. cerevisiae deletion strains, locus YOR184W, strain ser1, active compounds read low 0.995 | S. cerevisiae deletion strains, locus YOR231W, strain MKK1, active compounds read low 1.03 | S. cerevisiae deletion strains, locus YOR265W, strain rbl2, active compounds read low 0.994 | S. cerevisiae deletion strains, locus YOR270C, strain vph1, active compounds read low 1 | S. cerevisiae deletion strains, locus YOR290C, strain snf2, active compounds read low 1.03 | S. cerevisiae deletion strains, locus YOR316C, strain cot1, active compounds read low 0.988 | S. cerevisiae deletion strains, locus YPL051W, strain arl3, active compounds read low 1 | S. cerevisiae deletion strains, locus YPL055C, strain LGE1, active compounds read low 0.991 | S. cerevisiae deletion strains, locus YPL078C, strain atp4, active compounds read low 1 | S. cerevisiae deletion strains, locus YPL106C, strain sse1, active compounds read low 0.983 | S. cerevisiae deletion strains, locus YPL240C, strain hsp82, active compounds read low 1.02 | S. cerevisiae deletion strains, locus YPL241C, strain CIN2, active compounds read low 1.01 | S. cerevisiae deletion strains, locus YPL256C, strain CLN2, active compounds read low 1.02 | S. cerevisiae deletion strains, locus YPR119W, strain clb2, active compounds read low 0.979 | S. cerevisiae deletion strains, locus YPR141C, strain kar3, active compounds read low 0.984 | S. cerevisiae deletion strains, locus YPR163C, strain tif3, active compounds read low 0.985 | S. cerevisiae deletion strains, locus YPR167C, strain met16, active compounds read low 0.986 | S. cerevisiae deletion strains, strain wtn01, active compounds read low 0.95 | S. cerevisiae strains, strain wild type, active compounds read low 0.999
